Measured values taken from PubChem BioAssay AID588335 (The Scripps Research Institute Molecular Screening Center, 2011).
Screen size: about 360,000 compounds; about 4,500 (1.2%) were called active. The list comes from a sample in which actives are over-represented; it also holds similar structures and randomly drawn compounds. Unmarked numbers belong to inactive results. No stated cut-off is given here; in the data, active means inhibition above about 30%; inactive means the rest.

Test: GDH-TPI coupling enzyme inhibitors, primary screen, artefact control for M. tuberculosis FBA inhibitor project, biochemical, absorbance, full deck (AID 588335);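 further: 0% = DMSO wells and 100% = wells lacking the enzyme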
Details: GDH-TPI coupled enzyme counterscreen, NADH absorbance; at 4.8 µM; stronger effect = higher value

**Q.** For `CC1CCN(C(=O)c2ccc(S(=O)(=O)Cc3cc(F)ccc3F)c([N+](=O)[O-])c2)CC1`, which inhibition is on record?
**A.** 2.21%

**Q.** For `CCCC(CCC(=O)OC)(C(=O)OCC)c1csc(N)n1` (configuration not stated), which inhibition is on record?
**A.** 13%

**Q.** For `COc1cc(/C=N/NC(=O)c2cccnc2)ccc1OC(=O)c1cccc(Br)c1`, which inhibition is on record?
**A.** 7.96%

**Q.** Which inhibition does the source give for `CCn1c(SCC(=O)NCC2CCCO2)nc2ccccc21` (configuration not stated) here?
**A.** -11%

**Q.** Which inhibition does the source give for `O=[N+]([O-])c1ccc2oc(-c3cccc(O)c3)nc2c1` here?
**A.** 15.8%

**Q.** Which inhibition does the source give for `COc1ccc(/C=C/C(=O)c2cc(Br)ccc(=O)c2O)cc1` here?
**A.** 55.6% (active)

**Q.** Which inhibition does the source give for `O=C(N/N=C/C=C/c1ccco1)c1cccs1` here?
**A.** 46.5% (active)

**Q.** For `CC1CCCCC1NC(=O)COC(=O)Cc1ccc(Cl)cc1` (configuration not stated), which inhibition is on record?
**A.** 3.03%

**Q.** With `Cc1ccc(-c2cc(C(=O)N/N=C/C=C/c3ccccc3)n[nH]2)o1` as the compound, how does the inhibition read?
**A.** 36.6% (active)

**Q.** Which inhibition does the source give for `COc1cc(C(=O)NN(CCC#N)C2=NS(=O)(=O)c3ccccc32)cc(OC)c1OC` here?
**A.** 4.46%

**Q.** For `CC(C)(C)CC(C)(C)NCC(O)COCCOc1ccc(Br)cc1` (configuration not stated), which inhibition is on record?
**A.** -7.87%

**Q.** With `COC(=O)N/N=C/c1ccc(-c2ccc(Cl)c(Cl)c2)o1` as the compound, how does the inhibition read?
**A.** 31.5% (active)

**Q.** With `Cc1cccc(C)c1-n1c(C)cc(/C=C2\C(=O)NN(c3ccccc3)C2=O)c1C` as the compound, how does the inhibition read?
**A.** 33% (active)

**Q.** With `CCCCNC(=O)N1CCN(S(C)(=O)=O)CC1` as the compound, how does the inhibition read?
**A.** -0.96%

**Q.** With `CN(C)S(=O)(=O)c1cccc(NC(=O)COC(=O)c2cc(=O)[nH]c(=O)[nH]2)c1` as the compound, how does the inhibition read?
**A.** -1.24%

**Q.** For `COCCn1cnnc1SCC(=O)Nc1cccc(S(=O)(=O)N2CCCCC2)c1`, which inhibition is on record?
**A.** -5.42%

**Q.** For `Cn1c(=NC(=O)c2cnccn2)sc2ccccc21`, which inhibition is on record?
**A.** 29.1%

**Q.** For `COC(=O)c1c(-c2ccsc2)oc2ccc(-c3cc(OC)c(OC)c(OC)c3)cc12`, which inhibition is on record?
**A.** 10.3%

**Q.** With `Cc1ccc(NC(=O)c2nc[nH]c2C(=O)N2CCCCC2)c(C(=O)c2ccccc2)c1` as the compound, how does the inhibition read?
**A.** 16.6%

**Q.** For `Cc1cc(NC(=O)/C=C/C(=O)N(c2ccccc2C)C(C(=O)NC2CCCC2)c2ccc(F)cc2)no1` (configuration not stated), which inhibition is on record?
**A.** 15.8%

**Q.** For `CCO[C@@H]1OC(C(N)=O)=C[C@H](c2ccc(Br)cc2)[C@H]1CCCO`, which inhibition is on record?
**A.** -4.48%

**Q.** For `COc1ccc(C2=NS(=O)(=O)N(C)C(C(=O)N3CCCCC3)=C2)cc1`, which inhibition is on record?
**A.** 24.4%

**Q.** For `CCOC(=O)N/N=C/c1cn(Cc2ccccc2Cl)c2ccccc12`, which inhibition is on record?
**A.** 17%

**Q.** Which inhibition does the source give for `CSc1ccccc1NC(=O)c1cc(Cl)sc1Cl` here?
**A.** -10.3%

**Q.** Which inhibition does the source give for `O=C(CNCc1cccs1)Nc1cc(S(=O)(=O)N2CCCC2)ccc1Cl` here?
**A.** 2.39%

**Q.** For `COc1ccc(CCNC(=S)N2CCN(S(=O)(=O)c3ccc(F)cc3)CC2)cc1`, which inhibition is on record?
**A.** 1.03%

**Q.** With `Cc1ccc(NC(=O)CS(=O)CC(=O)N(c2ccccc2)C(C)C(=O)NC2CCCC2)cc1` (configuration not stated) as the compound, how does the inhibition read?
**A.** 7.17%
